For nine compounds, AC50 and outcome results are on record in PubChem BioAssay AID1117308 (National Center for Advancing Translational Sciences (NCATS), 2015).

The structures appear in SMILES notation. This is one part of the list. Activity calls are given as the source filed them. Calls follow the shape of the full dose curve.

The conditions of the assay: Ebola pseudovirus entry assay, ratio channel.
As for `CC[C@]1(O)C[C@@H]2CN(CCc3c([nH]c4ccccc34)[C@@](C(=O)OC)(c3cc4c(cc3OC)N(C)[C@H]3[C@@](O)(C(=O)OC)[C@H](OC(C)=O)[C@]5(CC)C=CCN6CC[C@]43[C@@H]65)C2)C1`, the AC50 is 0.137 µM (active). Regarding `CO[C@]12CC[C@@]3(C[C@@H]1[C@](C)(O)C(C)(C)C)[C@@H]1Cc4ccc(O)c5c4[C@@]3(CCN1CC1CC1)[C@H]2O5`, the AC50 was 9.87 µM (active). Consider `CN(C(=O)CN(CCO)CC(=O)N(C)C(C)(C)Cc1ccccc1)C(C)(C)Cc1ccccc1`, for which the AC50 was 6.11 µM (active). On to `CCN(CC)CCCC(C)Nc1ccnc2cc(Cl)ccc12` (centres undefined), for which the AC50 was 15.3 µM (active). In the case of `COc1ccccc1OCCNCC(O)COc1cccc2[nH]c3ccccc3c12` (centres undefined), the AC50 is 17.2 µM (active). On to `CCCCN(CCCC)CCC(O)c1cc2c(Cl)cc(Cl)cc2c2cc(C(F)(F)F)ccc12` (centres undefined), for which the AC50 is 13.7 µM (active). As to `CCCC(C(=O)OCCN(CC)CC)(c1ccccc1)c1ccccc1`, the AC50 is 4.85 µM (active). Take `CO[C@H]1C[C@@H]2CC[C@@H](C)[C@@](O)(O2)C(=O)C(=O)N2CCCC[C@@H]2C(=O)O[C@H]([C@@H](C)C[C@@H]2CC[C@H](O)[C@H](OC)C2)CC(=O)[C@H](C)C=C(C)[C@@H](O)[C@@H](OC)C(=O)[C@H](C)C[C@H](C)C=CC=CC=C1C`: the result was inactive. As for `Clc1ccc(C(Cn2ccnc2)OCc2ccsc2Cl)c(Cl)c1` (centres undefined), the AC50 was 13.7 µM (active).
